In the supplement of paper PMC6555819:

Key:
Test in all cases: PBM binding z-score (relative to random genomic background probes); higher = stronger binding; sequences stand for … in GC…GCGATTGACAGCGTAGAATGAAGG
[1] = tested on: FXR:RXRa (NR concentration 270 nM, RXRa partner concentration 90 nM)
Outline: (§1)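 For binding z-scores, the reference was random background probes on custom Agilent 4×180K protein-binding microarrays. These arrays were incubated 1 h with ligand-free nuclear receptor dimers in PBS pH 7.4, 2% milk, 0.02% Triton X-100, 1 mM DTT, 0.2 mg/mL BSA and 0.4 mg/ml salmon testes DNA. Fluorescence was scanned after antibody detection of each partner (one per run) and regression-normalized.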

[2] = tested on: LXRa:RXRa (NR concentration 270 nM, RXRa partner concentration 90 nM)
Outline: as §1

[3] = tested on: LXRa homodimer (NR concentration 270 nM)
Outline: as §1

[4] = tested on: LXRb:RXRa (NR concentration 270 nM, RXRa partner concentration 90 nM)
Outline: as §1

[5] = tested on: LXRb homodimer (NR concentration 270 nM)
Outline: as §1

[6] = tested on: PPARa:RXRa (NR concentration 270 nM, RXRa partner concentration 90 nM)
Outline: as §1

[7] = tested on: PPARg:RXRa (NR concentration 180 nM, RXRa partner concentration 90 nM)
Outline: as §1

[8] = tested on: PPARg:RXRa 270nM:90nM, anti-RXR (NR concentration 270 nM, RXRa partner concentration 90 nM)
Outline: as §1

[9] = tested on: PPARg:RXRa 30nM:10nM, anti-RXR (NR concentration 30 nM, RXRa partner concentration 10 nM)
Outline: as §1

[10] = tested on: PPARg:RXRa 90nM:30nM, anti-RXR (NR concentration 90 nM, RXRa partner concentration 30 nM)
Outline: as §1

Row | Sequence | PBM binding z-score [1] | PBM binding z-score [2] | PBM binding z-score [3] | PBM binding z-score [4] | PBM binding z-score [5] | PBM binding z-score [6] | PBM binding z-score [7] | PBM binding z-score [8] | PBM binding z-score [9] | PBM binding z-score [10]
1 | CCGACTGGGGCAAACGTTACCATACTCAGTACGA | -0.264 | -0.168 | -0.00869 | -0.27 | -0.682 | 1.61 | 3.62 | 4.48 | 2.27 | 4.25
2 | CTCGAAAGGTCGGTTGAGGTGAGTATACGGATAA | 2.05 | 1.7 | -0.0944 | 1.35 | -0.0787 | 2.63 | 0.61 | 1.18 | -0.156 | 0.663
3 | ATCTCTAGGTAACATGTTCAGTGAAAGAGAGGAC | 0.248 | 0.254 | -0.139 | 0.402 | 0.902 | 0.519 | 1.15 | 1.25 | 0.432 | 1.07
4 | CCTTACGGGTCCCGAGGTTATAGCACGACGAGCG | 0.0402 | 0.394 | -0.262 | 0.124 | -0.6 | 0.95 | 0.635 | -0.283 | -0.617 | -0.745
5 | CCTATTAGTTGTCCATAAGGGCAACCGAAGCTCG | 0.902 | 0.553 | 0.8 | 0.558 | 1.17 | 0.459 | 0.174 | 0.706 | -0.0798 | 0.365
6 | TCGAGTAGGTTACCAATGGGACATTCAGCTTTCT | 0.203 | 1.04 | -0.603 | 0.366 | -0.806 | 0.841 | 0.563 | 1.2 | 1.11 | 1.08
7 | CGTGAAAGTTCAACTAAGGTAACGTAAAGCACGC | 6.32 | 6.09 | 4.26 | 3.89 | 1.84 | 4.98 | 3.58 | 4.78 | 1.6 | 3.39
8 | TCGAGTAGGTTAGTCGGGGCACTCAGCCAACATA | 0.251 | 0.253 | -0.0703 | 0.402 | -1.06 | 0.681 | 0.103 | 0.749 | 0.995 | 0.753
9 | ATCTCTAGGTAAAGATAGTTTAGTGAATGCAAAT | 0.535 | 0.896 | 0.494 | 0.361 | 0.415 | 0.104 | 0.777 | 0.218 | 0.448 | 0.329
10 | TAGCCTAGGTCATTCAGGGGCGAGTATAGAAAGC | 5.04 | 5.21 | 0.875 | 3.77 | 1.13 | 3.69 | 2.21 | 2.4 | 0.501 | 1.61
11 | ACAGACAGGTGATGAAGATAACTCAGGCTATCAT | -0.21 | -0.125 | -0.283 | -0.276 | -0.0745 | -0.164 | 0.734 | -0.057 | 0.429 | 0.0893
12 | AGAACTAGGGCACGCTGAGTTGATAGCAGAGTAG | -0.159 | -0.0416 | -0.762 | -0.394 | -0.896 | 3.01 | 5.21 | 4.47 | 1.85 | 3.37
13 | CGTCCAAGGTCAGCAGGTCAGTGATAGCGACGTG | 5.6 | 3.86 | 0.399 | 2.59 | -0.265 | 4.52 | 4.13 | 4.45 | 1.15 | 3.05
14 | ACAGACTGGTGAGTGAAGGTAACTCAGCTGGACG | -0.31 | -0.557 | -0.264 | -0.755 | -0.871 | -0.552 | 0.259 | -0.5 | -0.557 | -0.438
15 | CGAACTAGGTCAAGGACAGTGAATCTCCGCACGC | 3.29 | 2.29 | 0.163 | 1.51 | -0.597 | 4.64 | 7.4 | 6.24 | 3.8 | 6.11
16 | AATACAGGCTCATCGTAGGCCAGAGTACGCACAG | -0.253 | -0.407 | -0.211 | -0.712 | -0.726 | -0.569 | 0.784 | -0.256 | -0.133 | -0.254
17 | TCTTGTAGATCATAGGTTAAGAAAGCCGAAGCCT | 1.15 | 0.999 | -0.0576 | 0.991 | 0.0364 | 2.8 | 4.38 | 5.93 | 4.93 | 6.23
18 | GCAACTGGGGCAAAGCAGGTTACCATAAGGTTGG | 0.393 | 0.00585 | -0.385 | 0.511 | -0.769 | 2.06 | 2.61 | 2.77 | 0.156 | 1.77
19 | TCTGCTACGTCAACGATGGTCAGCTAATCTGCTA | -0.231 | -0.136 | -0.622 | -0.384 | -0.541 | -0.191 | 0.00276 | 0.525 | 1.6 | 1.1
20 | ACCTCTAGGTAAAGTTCAGTGAAAGATCGATAGA | 0.698 | 1.23 | 0.94 | 0.893 | 0.102 | 1.58 | 1.08 | 2.32 | 0.584 | 1.63
21 | GCTATTAGTTGAAAGGGCACCCGAATGATTCTCG | 0.43 | 0.387 | 0.235 | 0.554 | -0.128 | 2.14 | 2.65 | 4.3 | 2.41 | 3.99
22 | TAGCCTAGGTCATGGGCCAGTATACCACGCGAAC | 4.32 | 3.28 | 0.195 | 2.24 | -0.333 | 4.04 | 3.78 | 3.66 | 0.829 | 2.59
23 | ATCTCTAGGTAAAAGTTCAGTTAATCCCGAGGAT | 1.31 | 1.89 | 1.81 | 1.34 | 1.19 | 4.56 | 8.35 | 7.9 | 8.17 | 8.69
24 | ATATGTAGCTTACATCCGGGTCATTCAGGCTATG | 1.18 | 1.36 | 0.618 | 1.73 | 0.372 | 2.39 | 0.959 | 0.733 | 0.448 | 0.268
